Assay [1] in a line: inhibitors of TNFa-induced NFkB p65 translocation, primary screen, imaging, HUVEC, MLSMR starter and 10KST1 sets (AID 438;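 active = inhibition above 20% together with a positive visual image hit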;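 note: compound added about 3h40 before a 20 min TNFalpha stimulation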;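 for inhibition: signal is the nuclear over cytoplasmic p65 intensity ratio per well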). To be noted: HUVEC TNFa-induced p65 nuclear translocation; cell count: measured here: nuclei count (cytotoxicity indicator), at 2.08 µM; inhibition: at 2 µM, stronger effect = higher value, 0% TNFa-plus-vehicle, 100% no-TNFa wells.
A short description of assay [2]: inhibitors of mutant huntingtin aggregation, primary screen, imaging, exon1htt(103Q)mCFP cells, high-content imaging (AID 483;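 active = visual image review flags a hit and inhibition of aggregation exceeds 20%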;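 note: compound exposure lasted 3 days before fixation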;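 for nuclei count: percent of the per-plate median nuclei count of sample wells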). To be noted: exon1htt(103Q)mCFP cell line, aggregate imaging, at 2 µM; inhibition of aggregation: stronger effect = higher value; nuclei count: measured here: cell count, toxicity.
The nature of assay [3]: inhibitors of E-selectin induction by TNFa, primary screen, imaging, HUVEC, immunofluorescence, MLSMR starter and 10KST1 sets (AID 487;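 active = visually confirmed hit in the image check and inhibition above 20%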;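 for inhibition: signal is fraction of cell area covered by stained E-selectin grains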;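 for nuclei count: 100% = median nuclei count of all wells on the same plate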). To be noted: HUVEC TNFalpha-induced E-selectin immunofluorescence imaging, at 2 µM; inhibition: stronger effect = higher value; nuclei count: measured here: cell number, toxicity.
A short description of assay [4]: DUSP6 inhibitors restoring Erk phosphorylation by chemical complementation, primary imaging in DUSP6-transfected HeLa (AID 609;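 active = compounds giving at least 50% inhibition in the cell-based MKP-3 phosphatase rescue imaging test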;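 for inhibition: phospho-Erk level distribution per well compared with pooled transfected vehicle control wells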). To be noted: HeLa MKP-3 transfected, phospho-Erk imaging KS statistic, at 10 µM, cells stimulated with TPA for 15 min.
Assay [5] has as its target Dual specificity protein phosphatase 6 (Homo sapiens) (UniProt Q16828). The description is as above. To be noted: HeLa MKP-3 transfected, phospho-Erk imaging KS statistic; at 10 µM; stronger effect = higher value; cells stimulated with TPA for 15 min.
In assay [6] the target is Voltage-gated potassium channel subunit beta-2 (Rattus norvegicus) (UniProt P62483). Kind of assay: KvBeta enzyme negative modulators, primary screen, biochemical, NADPH fluorescence (AID 622;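 active = fluorescence slope higher than the sample average by over 3 SD, cut at about -0.22 in these data, passing the limit was not always enough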;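 note: slope of raw intensity against log time taken from 70 to 1610 s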). To be noted: recombinant KvBeta, 4-cyanobenzaldehyde reduction, at 10 µM, stronger effect = higher value.
The target is the same in assay [7]. Kind of assay: KvBeta positive modulators, primary screen, biochemical, NADPH fluorescence (AID 623;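 active = NADPH fluorescence slope more negative than the mean of all samples by about 3 SD, 99.7% confidence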;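 note: fluorescence intensity change per second fitted from 20 to 320 s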). To be noted: Recombinant KvBeta, NADPH fluorescence decrease slope, 10 min; at 10 µM; stronger effect = lower value.
Assay [8] addresses Muscarinic acetylcholine receptor M4 (Homo sapiens) (UniProt P08173). Kind of assay: compounds altering M4/GIRK thallium flux, either direction, primary screen, M4 allosteric agonist project, cell-based, HEK293 M4/GIRK, BTC-AM (AID 625;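 active = fluorescence slope after compound addition differing from the mean of all tested samples at 99.7% confidence, mostly higher but some lower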;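 note: thallium influx through GIRK channels coupled to M4 in HEK293 cells with BTC-AM dye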). To be noted: at 10 µM, actives lie on both sides.
Assay [9] is described as follows: inhibitors of larval lipid processing in zebrafish, primary screen, whole organism, PED6 fluorescence, gall bladder and intestine (AID 686;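 active = a full or partial loss of lipid-probe fluorescence in the fish gall bladder, intestine or both, judged by eye; inactive = no fluorescence loss, or compound toxic to the fish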;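 note: larvae 5 to 7 days old with five fish per well; signal comes from phospholipase A2 cleavage of quenched PED6 carried via bile; overnight exposure to compound and PED6 before scoring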). To be noted: Zebrafish larvae PED6 lipid processing, fluorescence scoring; screened at 20 µM (by protocol).
The nature of assay [10]: inhibitors of Chlamydomonas gravitaxis, primary screen, whole organism, Chlamydomonas reinhardtii, WT vs cilia-less mutant, absorbance, 96-well (AID 463189).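 Note: 0% = wild type cc124 cells in DMSO and 100% = ciliumless bld1 mutant cells.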 To be noted: OD600 absorbance, 2 days, at 10 µM, stronger effect = higher value.
Assay [11] is described as follows: inhibitors of Sendai virus-induced IRF3 signaling, primary screen, TLR/RLR signaling modifier project, cell-based, Sendai virus stimulus, luciferase, 10K MLSCN set (AID 602276;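 active = inhibition at or above 50% at 10 µM; inactive = inhibition below 50%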;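 note: firefly luciferase from ISG56 promoter only with Renilla not read in this screen; 0% = Sendai virus plus DMSO and 100% = medium plus DMSO without virus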). To be noted: HEK293 RL24 IRF3 luciferase reporter, at 10 µM, stronger effect = higher value. On the technique in general: In a reporter assay the amount or activity of a reporter protein is the signal.

A short description of assay [12]: inhibitors of poly I:C-induced TLR3 signaling, primary screen, cell-based, poly I:C stimulus, luciferase, 10K MLSCN set (AID 602277;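 active = inhibition of the reporter signal at or above 50%; inactive = inhibition below 50%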). To be noted: HEK293-TLR3 RL24 IRF3 luciferase reporter, at 10 µM, stronger effect = higher value.
Assay [13] has as its target Alpha-2C adrenergic receptor (Homo sapiens) (UniProt P18825). Kind of assay: modulators of alpha2C/GIRK thallium flux, primary screen, cell-based, HEK293 alpha2C/GIRK1/2 (AID 624;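 active = fluorescence slope after compound addition differing from the mean of all screened samples at 99.7% confidence, in either direction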;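 note: slope of fluorescence ratio to pre-addition baseline per second over 15 to 24 s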). To be noted: thallium flux BTC fluorescence, at 10 µM, actives lie on both sides.
The mark [14] stands for this setting: measured here: cell density z-score.
The mark [15] stands for this setting: measured here: nuclear c-Myc green intensity z-score.
Setting [16] is: measured here: nuclear pErk red intensity z-score, stronger effect = higher value.

As a reminder, the inhibition is the relative decrease from the control value, in per cent.

Values joined by “and” are separate entries in the source; they are usually repeats but may differ in a detail not shown here. Equal entries are not always repeated. Active and inactive are the calls of the source.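 Rule for the calls, unless noted: active = inhibition at or above 50% relative to wild type and mutant plate controls; inactive = inhibition below 50%.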

Chain of Dual specificity protein phosphatase 6 (Homo sapiens) (Q16828 whole entry, looked up): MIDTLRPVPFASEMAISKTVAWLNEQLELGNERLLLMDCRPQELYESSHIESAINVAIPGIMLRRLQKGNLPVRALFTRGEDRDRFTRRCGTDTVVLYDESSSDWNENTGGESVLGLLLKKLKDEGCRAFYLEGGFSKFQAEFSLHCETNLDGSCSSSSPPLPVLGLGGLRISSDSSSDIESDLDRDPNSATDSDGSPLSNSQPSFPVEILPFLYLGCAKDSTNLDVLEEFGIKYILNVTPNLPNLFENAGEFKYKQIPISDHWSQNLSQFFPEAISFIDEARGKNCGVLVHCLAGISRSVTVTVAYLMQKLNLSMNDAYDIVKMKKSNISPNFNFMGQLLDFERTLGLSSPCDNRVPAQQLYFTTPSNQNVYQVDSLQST
Chain of Voltage-gated potassium channel subunit beta-2 (Rattus norvegicus) (P62483 whole entry, looked up): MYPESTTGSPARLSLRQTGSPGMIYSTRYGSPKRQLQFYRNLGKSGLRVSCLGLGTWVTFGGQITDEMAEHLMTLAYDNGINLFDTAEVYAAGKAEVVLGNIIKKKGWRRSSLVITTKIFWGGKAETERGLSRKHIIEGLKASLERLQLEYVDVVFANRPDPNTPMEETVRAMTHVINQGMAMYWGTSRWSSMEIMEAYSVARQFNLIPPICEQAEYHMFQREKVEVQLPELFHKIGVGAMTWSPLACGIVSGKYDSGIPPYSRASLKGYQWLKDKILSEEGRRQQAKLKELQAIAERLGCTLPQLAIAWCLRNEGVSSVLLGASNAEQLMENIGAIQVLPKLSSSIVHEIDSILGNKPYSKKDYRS
Chain of Alpha-2C adrenergic receptor (Homo sapiens) (P18825 whole entry, looked up): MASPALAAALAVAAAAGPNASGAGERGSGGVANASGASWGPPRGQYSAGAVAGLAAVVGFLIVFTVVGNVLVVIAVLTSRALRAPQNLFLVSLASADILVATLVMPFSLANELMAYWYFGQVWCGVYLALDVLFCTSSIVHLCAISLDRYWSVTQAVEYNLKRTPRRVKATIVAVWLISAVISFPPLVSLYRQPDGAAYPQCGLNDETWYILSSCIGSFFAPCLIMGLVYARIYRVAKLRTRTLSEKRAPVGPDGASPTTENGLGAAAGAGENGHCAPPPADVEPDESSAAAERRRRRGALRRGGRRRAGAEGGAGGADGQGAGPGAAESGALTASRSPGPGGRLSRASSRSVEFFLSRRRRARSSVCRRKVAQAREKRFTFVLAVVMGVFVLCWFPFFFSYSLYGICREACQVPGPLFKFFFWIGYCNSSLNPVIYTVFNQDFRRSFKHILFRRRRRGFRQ
Chain of Muscarinic acetylcholine receptor M4 (Homo sapiens) (P08173 whole entry, looked up): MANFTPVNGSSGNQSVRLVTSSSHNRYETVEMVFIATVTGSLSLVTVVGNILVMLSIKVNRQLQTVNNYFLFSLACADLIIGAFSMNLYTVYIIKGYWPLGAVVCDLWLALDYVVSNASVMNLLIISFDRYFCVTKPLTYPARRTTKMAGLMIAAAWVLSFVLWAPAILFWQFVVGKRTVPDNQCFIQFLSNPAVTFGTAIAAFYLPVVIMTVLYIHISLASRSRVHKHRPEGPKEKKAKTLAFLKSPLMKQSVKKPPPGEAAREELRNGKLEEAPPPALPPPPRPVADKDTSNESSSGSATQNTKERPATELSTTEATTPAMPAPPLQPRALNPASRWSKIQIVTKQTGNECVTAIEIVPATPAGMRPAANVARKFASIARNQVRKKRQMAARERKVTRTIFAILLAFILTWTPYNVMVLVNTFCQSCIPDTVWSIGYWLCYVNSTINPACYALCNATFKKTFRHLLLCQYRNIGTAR

Consider `CN(CC(O)COc1ccc(OCC(O)CN(C)C2CCCCC2)cc1)C1CCCCC1` (configuration not stated), for which the cell count in [1] stood at 605. The inhibition is -1.3% (inactive) in assay [1]; -149% (inactive) in assay [3]; 11.3% (inactive) in assay [5]; 3.04% (inactive) in assay [10]; -47.8% (inactive) in assay [11]; 52.7% (active) in [12]. For the same compound, in [2], the inhibition of aggregation is -434% (inactive). The nuclei count in [2] is 67%; in assay [3], 120%. Further, the results for the z-score in [4] (setting [14]), in [4] (setting [15]) and in assay [4] (setting [16]) were -0.395, 0.402 and 1.26, respectively. Besides, the fluorescence slope is -0.384 (inactive) in assay [6] and 0.00666 (inactive) in assay [8]. For the same compound, the NADPH fluorescence slope in assay [7] is -3e-05 (inactive). Besides, the call in assay [9] was inactive.

`CC(C)Cc1ccc(C(C)C(=O)O)cc1` (configuration not stated): the cell count in [1] worked out at 604. The inhibition in assay [1] is -0.8% (inactive); in assay [3], -67.2% (inactive); in assay [5], -0.828% (inactive); in assay [10] it was 1.82% (inactive) and -1.73% (inactive); in [11], -8.48% (inactive); in [12], -4.09% (inactive). In addition, the nuclei count in assay [3] is 132%. Further, the z-score is -0.577 in assay [4] (setting [14]), -0.145 in assay [4] (setting [15]) and 0.0811 in assay [4] (setting [16]). In assay [6], the fluorescence slope is -0.469 (inactive). For the same compound, in assay [7], the NADPH fluorescence slope was -4.6e-05 (inactive). In addition, the slope in assay [13] is 0.00562 (inactive). Moreover, the compound was classed as inactive in [9].

`C[C@H](CS)C(=O)N1CCC[C@H]1C(=O)O`: in [1], the cell count was determined as 555. In addition, the inhibition in assay [1] was 1.6% (inactive); in [3] it was -80.8% (inactive); in assay [5] it was 12.4% (inactive); in [10], -3.81% (inactive) and 9.89% (inactive); in [11], -6.06% (inactive); in [12], 12.3% (inactive). The compound further yielded a nuclei count in assay [3] of 124%. Moreover, the figures for the z-score in [4] (setting [14]), in assay [4] (setting [15]) and in assay [4] (setting [16]) were 0.625, -1.55 and 1.02, respectively. In assay [6], the fluorescence slope was -0.485 (inactive). Also, in [7], the NADPH fluorescence slope was -4e-05 (inactive). The slope in assay [13] was 0.00488 (inactive).

For `COc1ccc2c(C)nc(Nc3nc(C)cc(C)n3)nc2c1`, in [1], the cell count came to 644. Also, the inhibition is -5.8% (inactive) in assay [1]; -5.95% (inactive) in [5]; -4.58% (inactive) in [10]; 14% (inactive) in assay [11]; 20% (inactive) in [12]. The inhibition of aggregation in assay [2] was -15.4% (inactive). This compound also came in with a nuclei count in [2] of 116%. Moreover, the z-score in [4] (setting [14]) is -1.03; in assay [4] (setting [15]), 0.468; in assay [4] (setting [16]), -0.248. Besides, the fluorescence slope in assay [6] is -0.534 (inactive). Also, the NADPH fluorescence slope in assay [7] is -1e-05 (inactive). Also, in [13], the slope is 0.00447 (inactive). Further, in assay [9], the call was inactive.

Take `CC[C@H](C)C(=O)O[C@H]1C[C@@H](C)C=C2C=C[C@H](C)[C@H](CC[C@@H]3C[C@@H](O)CC(=O)O3)[C@H]21`: the cell count in assay [1] was 724. In addition, the inhibition was -11.9% (inactive) in [1]; -93.9% (inactive) in assay [3]; 21.2% (inactive) in [5]; 14.3% (inactive) in [10]; -4.78% (inactive) in assay [11]; 49.1% (inactive) in assay [12]. In addition, the inhibition of aggregation in assay [2] was 0.4% (inactive). The results for the nuclei count in assay [2] and in assay [3] were 105% and 122%, respectively. Besides, the values for the z-score in [4] (setting [14]), in assay [4] (setting [15]) and in assay [4] (setting [16]) were 0.18, -1.59 and -0.22, respectively. In assay [13], the slope was 0.00586 (inactive). In assay [9], the result was inactive.

In the case of `CCc1nc2sc3c(c2c(=O)o1)CCCC3`, the cell count in assay [1] stood at 736. Moreover, the inhibition in [1] is -8.2% (inactive); in assay [3] it was -32.9% (inactive); in assay [5], -2.07% (inactive); in [10] it was 8.78% (inactive); in [11], 23% (inactive); in assay [12] it was 35.5% (inactive). The inhibition of aggregation in assay [2] is -11.4% (inactive). In addition, the nuclei count in assay [2] came to 104%; in assay [3], 130%. The values for the z-score in assay [4] (setting [14]), in assay [4] (setting [15]) and in [4] (setting [16]) were -0.371, -1.28 and 1.35, respectively. The figures for the fluorescence slope in [6] and in assay [8] were -0.413 (inactive) and 0.00552 (inactive), respectively. Moreover, in [7], the NADPH fluorescence slope was -5.4e-05 (inactive). Further, the outcome in assay [9] was inactive.

Turning to `O=S(=O)(c1cccc2cnccc12)N1CCCNCC1`, the cell count in assay [1] came out at 401. The inhibition in assay [1] is 4.2% (inactive); in assay [3], -37.4% (inactive); in [5], 21.2% (inactive); in assay [10], 0.327% (inactive); in assay [11] it was 18.3% (inactive); in [12] it was 29.9% (inactive). For the same compound, the nuclei count in assay [3] was 120%. Moreover, the z-score in assay [4] (setting [14]) was -0.577; in [4] (setting [15]) it was 0.628; in assay [4] (setting [16]) it was -2.35. Moreover, in [6], the fluorescence slope was -0.463 (inactive). Also, in assay [7], the NADPH fluorescence slope was -6.3e-05 (inactive). Moreover, the slope in [13] was 0.00448 (inactive).

For the compound `CCOC(=O)C1=C(C)NC(C)=C(C(=O)OC)C1c1cccc(Cl)c1Cl` (configuration not stated), in [1], the cell count was determined as 723. Besides, the inhibition in [1] was -6.4% (inactive); in assay [3], -52.9% (inactive); in assay [5], 25.1% (inactive); in assay [10], 14.9% (inactive) and 24.6% (inactive); in assay [11], 3.98% (inactive); in assay [12] it was 6.81% (inactive). In [3], this compound displayed a nuclei count of 142%. Besides, the results for the z-score in assay [4] (setting [14]), in assay [4] (setting [15]) and in assay [4] (setting [16]) were 0.529, -0.8 and 1.2, respectively. Moreover, in [6], the fluorescence slope was -0.431 (inactive). In addition, in assay [7], the NADPH fluorescence slope is -6.6e-05 (inactive). The slope in assay [13] is 0.00394 (inactive). The compound was called inactive in assay [9].

For the compound `CC[N+](C)(C)Cc1ccccc1Br`, the cell count in [1] is 649. For the same compound, the inhibition in [1] was -4.5% (inactive); in assay [3], -101% (inactive); in assay [5], 11.3% (inactive); in assay [10], 3.29% (inactive) and 10.5% (inactive); in [11], 19.3% (inactive); in assay [12], 30.2% (inactive). The nuclei count in [3] was 123%. Also, the z-score in assay [4] (setting [14]) is -1.09; in [4] (setting [15]) it was -0.375; in assay [4] (setting [16]), 0.336. In addition, the fluorescence slope in assay [6] is -0.502 (inactive). In addition, the NADPH fluorescence slope in assay [7] was 1.7e-05 (inactive). Besides, the slope in assay [13] was 0.00416 (inactive). For the same compound, the compound was classed as inactive in [9].

`CN/C(=C/[N+](=O)[O-])NCCSCc1ccc(CN(C)C)o1`: the cell count in [1] was determined as 593. For the same compound, the inhibition is -4.1% (inactive) in [1]; -23.6% (inactive) in [3]; 16.8% (inactive) in assay [5]; -22.8% (inactive) in assay [10]; 13.1% (inactive) in [11]; 30.9% (inactive) in assay [12]. In assay [3], this compound had a nuclei count of 105%. The figures for the z-score in assay [4] (setting [14]), in [4] (setting [15]) and in [4] (setting [16]) were 1.15, -0.304 and -1.85, respectively. In assay [6], the fluorescence slope is -0.46 (inactive). Further, the NADPH fluorescence slope in [7] was 1.7e-05 (inactive). Further, the slope in [13] was 0.00584 (inactive). Also, in assay [9], the compound was called inactive.
